Hit rate of the full screen: of about 5,500 compounds, about 2,000 (36%) were called active. Another 18% or so got no clear call; they are omitted. No stated cut-off is given here; in the data, active means normalized growth mostly below about 0.91 (no sharp cut-off); inconclusive means no clear call, values can overlap the other calls; inactive means mostly above about 0.92. The list shows a part of the results.
Experiment: chemical genetic growth profiling, strain panel (AID 1159580);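 further: tested at 20 µM; growth read once vehicle control cultures reached saturation at 30 °C; 1 = growth at the plate median or of vehicle wells; lower values mean less growth of the strain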
Conditions: S. cerevisiae deletion strains, growth OD

Measured: normalized growth

CCCN1CCC[C@@H]2Cc3nc(N)ncc3C[C@H]21
inactive: locus YAL013W, strain DEP1, active compounds read low 1.02 | locus YAL040C, strain CLN3, active compounds read low 1.01 | locus YCL061C, strain MRC1 (second series), active compounds read low 1.01 | locus YDR363W, strain ESC2, active compounds read low 0.999 | locus YER002W, strain NOP16, active compounds read low 1.02 | locus YMR307W, strain GAS1, active compounds read low 0.995 | locus YNL128W, strain TEP1, active compounds read low 1.01 | locus YNL175C, strain NOP13, active compounds read low 1.02 | locus YNL197C, strain WHI3, active compounds read low 1.01 | locus YNL224C, strain SQS1, active compounds read low 1.01 | locus YNL322C, strain KRE1, active compounds read low 0.999 | locus YOR083W, strain WHI5 (second series), active compounds read low 1.01 | locus YPL241C, strain CIN2, active compounds read low 1
